Measurements taken from PubChem BioAssay.
Activity calls are given as the source filed them.

Tested on: XIP peptide (Xip251-270) binding
Experiment: small-molecule binders of XIP peptide, primary screen, biochemical, small-molecule microarray, fluorescence 635/667 nm, 0.1 µg/mL protein (AID 1182)
Conditions: fluorescent protein binding, 635 nm, higher = more signal, called active from +8 up or from −8 down

Composite z-score, inactive:
[N-]=[N+]=NCc1ccccc1C[C@]1(C(=O)NCc2ccccc2)COC(c2ccc(OCCCO)cc2)=N1 0.395
COc1ccc([Si](C)(C)[C@H]2[C@H](CC(=O)N(CCO)Cc3ccccc3)O[C@@]3(C(=O)N(Cc4cccc(N5C(=O)c6cccc7cccc5c67)c4)c4ccccc43)[C@@H]2C)cc1 0.719
Cc1ccc(S[C@]2(C(=O)NCC(F)(F)F)CC(=O)N(C3Cc4ccccc4C3)[C@@H]2c2ccc(CO)cc2I)cc1 0.448
O=[N+]([O-])c1ccc(C[n+]2ccc(CCCO)cc2)o1 0.46
CCCCC(=C=CC[C@H](O)c1ccccc1OCCO)C[C@H](O)c1cc(Cl)cc(Cl)c1O 0.776
CCCNC(=O)[C@@]1(C)c2ccccc2C(=O)N(Cc2ccc(OC(F)(F)F)cc2)[C@H]1c1ccc(CO)cc1 0.689
COc1ccc(C(O)C2C=CC3C(=O)N(c4ccccc4)C(=O)C3N2Nc2ccccc2)c2ccccc12 (stereo not drawn) 2.31
CC(C)(C)OC(=O)CC[C@]1(C(=O)NCC(O)CO)N=C(c2ccc(OCCCO)cc2)O[C@H]1c1ccccc1CN=[N+]=[N-] (stereo partly drawn) 3.09
CCOC(=O)C=Cc1cccc(OC)c1O 0.0682
C=CCN1C(=O)[C@]2(Cc3ccccc31)N=C(c1ccc(OCCCO)cc1)O[C@@H]2c1ccccc1 0.526
C=CC[C@@]1(C(N)=O)N=C(c2ccc(OCCCO)cc2)O[C@@H]1c1ccccc1N=[N+]=[N-] 0.868
C=CCC(OC(C)=O)[C@@H]1[C@@H](N(Cc2cc3ccccc3o2)C(=O)c2cccc3ccccc23)c2cc(OCCCO)ccc2N1C(=O)Cc1ccc(OC)cc1 (stereo partly drawn) 0.1
O=C1C2C=CC(C(O)c3ccc(-c4ccccc4)s3)N(Nc3ccccc3F)C2C(=O)N1c1ccccc1 (stereo not drawn) 0.251
C=CC[C@@]1(C(=O)OC)N=C(c2ccc(OCCCO)cc2)O[C@@H]1c1ccccc1CN=[N+]=[N-] 2.46
O=C1C2C=CC(C(O)C3CC=CCC3)N(n3cnnc3)C2C(=O)N1Cc1ccccc1 (stereo not drawn) 0.887
CN(C)CCCC[C@@H]1NC(=O)[C@@H]2C[C@H](C(=O)NCCCCCN)[C@H](c3ccc(O)cc3)N2C1=O 0.633
CCOC(=O)C1=C[C@@H](C(C)(C)C)N(S(=O)(=O)c2ccc(C)cc2)[C@H]1c1ccc(Cl)c(Cl)c1 -0.0073
C=CCN1C(=O)[C@@]2(O[C@@H](CCO)[C@H]([Si](C)(C)c3ccc(OC)cc3)[C@H]2C)c2cc(NC(C)=O)ccc21 0.149
CCN(CC)c1ccc(N2CC=CC34O[C@@H]5/C=C\CCC(C)OC(=O)C5[C@H]3C(=O)N(CCCCCCO)[C@@H]4C2=O)cc1 (stereo partly drawn) 0.76
[N-]=[N+]=NCc1ccccc1C[C@]1(C(N)=O)N=C(c2ccc(OCCCO)cc2)O[C@H]1c1ccccc1N=[N+]=[N-] 2.56
COCCOC(=O)N1C(=O)[C@@]2(c3cc(C#CC4=CCCCC4)ccc31)[C@H](C(=O)N1CCN(c3ncccn3)CC1)[C@H]1C(=O)O[C@H](c3ccccc3)[C@H](c3ccccc3)N1[C@@H]2c1ccc(OCCO)cc1 0.499
Cc1ccc(S[C@]2(C(=O)NCC(C)C)CC(=O)N(Cc3ccccc3)[C@@H]2c2ccc(CO)cc2)cc1 1.34
O=C1c2ccccc2[C@](Cc2ccccc2I)(C(=O)O)[C@H](c2ccc(CO)cc2)N1Cc1ccccc1C(F)(F)F 0.185
C=C(C)[C@@H]1CC=C(C(O)C2C=CC3C(=O)N(Cc4ccccc4)C(=O)C3N2n2cnnc2)CC1 (stereo partly drawn) -0.137
C=CCNC(=O)[C@@H]1[C@H]2C(=O)O[C@H](c3ccccc3)[C@H](c3ccccc3)N2[C@H](c2ccccc2OCCO)[C@@]12C(=O)N(C(=O)OCCOC)c1ccc(C#CCC(C(=O)OC)C(=O)OC)cc12 2.28
CCCC[C@H]1OB(O)C[C@H]2C1=C(COc1ccccc1)C[C@H]1C(=O)N(Cc3ccccc3)C(=O)[C@H]12 -0.0195
CC(C)C(O)C1C=CC2C(=O)N(C)C(=O)C2N1N1CCCCC1 (stereo not drawn) -0.335
CCN(CC)c1ccc(N2CC=CC34O[C@@H]5/C=C\CCCOC(=O)C5[C@H]3C(=O)N(CCCO)[C@@H]4C2=O)cc1 (stereo partly drawn) 0.828
